Results reported in PubChem BioAssay AID1159580 (chemical genetic matrix, 2015).
Screen size: about 5,500 compounds; about 2,000 (36%) were called active. Not shown: some 18% with an inconclusive outcome. Rule as the data show it: active = normalized growth mostly below about 0.91 (no sharp cut-off); inconclusive = no clear call, values can overlap the other calls; inactive = mostly above about 0.92. The list shows a part of the results.

Assay: chemical genetic growth profiling, strain panel (AID 1159580);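 also: tested at 20 µM; growth read once vehicle control cultures reached saturation at 30 °C; 1 = growth at the plate median or of vehicle wells; lower values mean less growth of the strain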
Settings: growth OD

Measured: normalized growth

CC12CCC(CC1)C(C)(C)O2
inactive: S. cerevisiae deletion strains, locus YJL187C, strain SWE1 (second series), active compounds read low 1 | S. cerevisiae deletion strains, locus YJL187C, strain SWE1, active compounds read low 0.989 | S. cerevisiae deletion strains, locus YJR043C, strain POL32, active compounds read low 0.989 | S. cerevisiae deletion strains, locus YJR066W, strain TOR1, active compounds read low 0.94 | S. cerevisiae deletion strains, locus YKL009W, strain mrt4, active compounds read low 1.03 | S. cerevisiae deletion strains, locus YKL068W, active compounds read low 1.01 | S. cerevisiae deletion strains, locus YKL085W, strain MDH1 (second series), active compounds read low 1.01 | S. cerevisiae deletion strains, locus YKL085W, strain MDH1, active compounds read low 1.01 | S. cerevisiae deletion strains, locus YKL160W, strain elf1, active compounds read low 1 | S. cerevisiae deletion strains, locus YKR001C, strain vps1, active compounds read low 1.01 | S. cerevisiae deletion strains, locus YKR026C, strain gcn3, active compounds read low 0.977 | S. cerevisiae deletion strains, locus YKR091W, strain srl3, active compounds read low 0.993 | S. cerevisiae deletion strains, locus YLL001W, strain dnm1, active compounds read low 0.985 | S. cerevisiae deletion strains, locus YLL026W, active compounds read low 0.977 | S. cerevisiae deletion strains, locus YLL041C, strain sdh2, active compounds read low 0.974 | S. cerevisiae deletion strains, locus YLR027C, strain aat2, active compounds read low 0.97 | S. cerevisiae deletion strains, locus YLR039C, strain RIC1, active compounds read low 1.01 | S. cerevisiae deletion strains, locus YLR058C, strain SHM2, active compounds read low 1.01 | S. cerevisiae deletion strains, locus YLR102C, strain apc9, active compounds read low 1.01 | S. cerevisiae deletion strains, locus YLR113W, strain HOG1, active compounds read low 0.994 | S. cerevisiae deletion strains, locus YLR221C, strain rsa3, active compounds read low 0.98 | S. cerevisiae deletion strains, locus YLR258W, strain gsy2, active compounds read low 0.976 | S. cerevisiae deletion strains, locus YLR262C, strain YPT6 (second series), active compounds read low 1.03 | S. cerevisiae deletion strains, locus YLR262C, strain YPT6, active compounds read low 1 | S. cerevisiae deletion strains, locus YLR268W, strain sec22, active compounds read low 0.994 | S. cerevisiae deletion strains, locus YLR320W, strain mms22, active compounds read low 0.994 | S. cerevisiae deletion strains, locus YLR330W, strain CHS5, active compounds read low 1.01 | S. cerevisiae deletion strains, locus YLR342W, strain FKS1 (second series), active compounds read low 1.04 | S. cerevisiae deletion strains, locus YLR342W, strain FKS1, active compounds read low 0.974 | S. cerevisiae deletion strains, locus YLR357W, strain rsc2, active compounds read low 0.932 | S. cerevisiae deletion strains, locus YLR370C, strain arc18, active compounds read low 0.972 | S. cerevisiae deletion strains, locus YLR371W, strain rom2, active compounds read low 1.02 | S. cerevisiae deletion strains, locus YLR384C, strain iki3, active compounds read low 0.974 | S. cerevisiae deletion strains, locus YLR418C, strain cdc73, active compounds read low 1.05 | S. cerevisiae deletion strains, locus YML016C, strain PPZ1, active compounds read low 1.01 | S. cerevisiae deletion strains, locus YML032C, strain rad52, active compounds read low 1.02 | S. cerevisiae deletion strains, locus YML120C, strain ndi1, active compounds read low 0.988 | S. cerevisiae deletion strains, locus YML124C, strain tub3, active compounds read low 1.02 | S. cerevisiae deletion strains, locus YMR058W, strain fet3, active compounds read low 0.98 | S. cerevisiae deletion strains, locus YMR078C, strain ctf18, active compounds read low 1.01 | S. cerevisiae deletion strains, locus YMR125W, strain sto1, active compounds read low 0.977 | S. cerevisiae deletion strains, locus YMR129W, active compounds read low 0.992 | S. cerevisiae deletion strains, locus YMR205C, strain PFK2, active compounds read low 0.99 | S. cerevisiae deletion strains, locus YMR223W, strain ubp8, active compounds read low 1.03 | S. cerevisiae deletion strains, locus YMR231W, strain pep5, active compounds read low 0.957 | S. cerevisiae deletion strains, locus YMR307W, strain GAS1, active compounds read low 0.998 | S. cerevisiae deletion strains, locus YNL067W, strain RPL9B, active compounds read low 1 | S. cerevisiae deletion strains, locus YNL071W, strain lat1, active compounds read low 0.984 | S. cerevisiae deletion strains, locus YNL183C, strain NPR1, active compounds read low 0.907 | S. cerevisiae deletion strains, locus YNL209W, strain ssb2, active compounds read low 0.98 | S. cerevisiae deletion strains, locus YNL233W, strain BNI4, active compounds read low 1.01 | S. cerevisiae deletion strains, locus YNL248C, strain rpa49, active compounds read low 0.978 | S. cerevisiae deletion strains, locus YNL250W, strain rad50, active compounds read low 0.99 | S. cerevisiae deletion strains, locus YNL271C, strain bni1, active compounds read low 1.01 | S. cerevisiae deletion strains, locus YNL298W, strain CLA4, active compounds read low 1.02 | S. cerevisiae deletion strains, locus YNL307C, strain MCK1, active compounds read low 1.01 | S. cerevisiae deletion strains, locus YNL322C, strain KRE1 (second series), active compounds read low 0.967 | S. cerevisiae deletion strains, locus YNR049C, strain mso1, active compounds read low 0.983 | S. cerevisiae deletion strains, locus YNR052C, strain pop2, active compounds read low 1.01 | S. cerevisiae deletion strains, locus YOL012C, strain htz1 0.871 | S. cerevisiae deletion strains, locus YOL147C, strain pex11, active compounds read low 1.01 | S. cerevisiae deletion strains, locus YOR001W, strain rrp6, active compounds read low 0.98 | S. cerevisiae deletion strains, locus YOR061W, strain CKA2, active compounds read low 1.01 | S. cerevisiae deletion strains, locus YOR069W, strain VPS5, active compounds read low 1 | S. cerevisiae deletion strains, locus YOR070C, strain gyp1, active compounds read low 0.971 | S. cerevisiae deletion strains, locus YOR080W, strain dia2, active compounds read low 0.975 | S. cerevisiae deletion strains, locus YOR083W, strain WHI5, active compounds read low 0.992 | S. cerevisiae deletion strains, locus YOR106W, strain vam3, active compounds read low 0.954 | S. cerevisiae deletion strains, locus YOR136W, strain idh2, active compounds read low 1 | S. cerevisiae deletion strains, locus YOR144C, strain elg1, active compounds read low 1.01 | S. cerevisiae deletion strains, locus YOR184W, strain ser1, active compounds read low 1 | S. cerevisiae deletion strains, locus YOR231W, strain MKK1, active compounds read low 1.01 | S. cerevisiae deletion strains, locus YOR265W, strain rbl2, active compounds read low 0.999 | S. cerevisiae deletion strains, locus YOR270C, strain vph1, active compounds read low 1.02 | S. cerevisiae deletion strains, locus YOR290C, strain snf2, active compounds read low 0.979 | S. cerevisiae deletion strains, locus YOR316C, strain cot1, active compounds read low 1.02 | S. cerevisiae deletion strains, locus YPL051W, strain arl3, active compounds read low 0.973 | S. cerevisiae deletion strains, locus YPL055C, strain LGE1, active compounds read low 1.02 | S. cerevisiae deletion strains, locus YPL078C, strain atp4, active compounds read low 0.995 | S. cerevisiae deletion strains, locus YPL106C, strain sse1, active compounds read low 0.978 | S. cerevisiae deletion strains, locus YPL240C, strain hsp82, active compounds read low 0.968 | S. cerevisiae deletion strains, locus YPL256C, strain CLN2, active compounds read low 0.977 | S. cerevisiae deletion strains, locus YPR119W, strain clb2, active compounds read low 1.02 | S. cerevisiae deletion strains, locus YPR141C, strain kar3, active compounds read low 1.03 | S. cerevisiae deletion strains, locus YPR163C, strain tif3, active compounds read low 1.02 | S. cerevisiae deletion strains, locus YPR167C, strain met16, active compounds read low 1.02 | S. cerevisiae deletion strains, strain wtn01, active compounds read low 1.03 | S. cerevisiae strains, strain wild type, active compounds read low 1.01
